# Test results reported in PubChem BioAssay (NCATS).
# Results filed as inconclusive are left out. Entries that show only a call come without a potency. Activity calls are given as the source filed them. Calls come from the whole dose curve; as a rule, active = well fitted inhibition curve with a large enough effect; inconclusive = small, poorly fitted or top-dose-only effect; inactive = flat fitted curve, though single readings scatter.
# Tested on: Zika virus NS2B-NS3 protease
# Assay: Primary screen GU AMC qHTS for Zika virus inhibitors (AID 1347154); note: nearly all actives have a fitted effect of over 70% in size
# Conditions: Zika NS2B-NS3 unlinked protease, AMC fluorogenic substrate; series mostly up to 54.1 µM
# Summary of the method: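 Fluorogenic AMC-substrate cleavage by noncovalent NS2B-NS3 protease complex (25 nM, pH 8.0 Tris buffer with Tween 20) followed for 15 minutes at room temperature (~20% conversion). Percent inhibition from ex340/em450 signal change, fitted by 4-parameter Hill equation.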
# Potency is the fitted concentration of half-maximal effect.
row,SMILES,Potency
1,O=C(O)P(=O)(O)O,inactive
2,CCCCCCCCCCCCSCCOCCO,inactive
3,CCOCCn1c(N2CCCN(C)CC2)nc2ccccc21,inactive
4,Cc1nc(-c2ccc(Cl)cc2)oc1COC(C)(C)C(=O)O,inactive
5,CN(C)CCOC(c1ccc(Cl)cc1)c1ccccn1 (stereo unspecified),inactive
6,CCC(C(=O)OCCOCCN(CC)CC)c1ccccc1 (stereo unspecified),inactive
7,O=C(Nc1ccccc1)OCC(CN1CCCCC1)OC(=O)Nc1ccccc1 (stereo unspecified),inactive
8,CCOC(=O)[C@@](C)(N)Cc1ccc(O)c(O)c1,inactive
9,OC[C@H]1O[C@@H](Oc2ccc(O)cc2)[C@H](O)[C@@H](O)[C@@H]1O,inactive
10,NCc1ccccc1Sc1ccccc1CO,inactive
11,CC(=O)OC[C@H]1O[C@@H](n2ncc(=O)[nH]c2=O)[C@H](OC(C)=O)[C@@H]1OC(C)=O,inactive
12,CCC(Cc1c(I)cc(I)c(N)c1I)C(=O)O (stereo unspecified),inactive
13,NCCNc1cccc2ccccc12,14.4 µM (active)
14,CC(=O)O[C@]1(C(C)=O)CC[C@H]2[C@@H]3C=C(C)C4=CC(=O)CC[C@]4(C)[C@H]3CC[C@@]21C,inactive
15,CCOc1ccccc1C(N)=O,inactive
16,CC(C)Cc1ccc(CC(=O)O)cc1,inactive
17,CC(C)[N+](C)(C)CC(O)COc1cccc2ccccc12 (stereo unspecified),inactive
18,O=C(CCN1CCN2CCCC2C1)N1c2ccccc2Sc2ccc(Cl)cc21 (stereo unspecified),inactive
19,COP(=O)(OC)OC(c1ccc(Cl)cc1)P(=O)(OC)OC (stereo unspecified),inactive
20,CCc1oc2ccccc2c1C(=O)c1cc(I)c(O)c(I)c1,28.7 µM (active)
21,CC(C)[C@@H]1CC[C@@H](C)CC1=O,inactive
